Experimental findings from PubChem BioAssay (NCI) are described below.

About 83,000 compounds went through this panel and 20% of them were active in at least one assay; those are over-represented in the sample as a whole.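 How to read the values: 0–100, growth inhibition (40 = 60% inhibited); 0, no net growth; -100 to 0, cell death (-40 = 40% of starting cells died; -100 = all dead).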 The source made the active and inactive calls.

This assay has as its system SN12C renal. The assay can be described thus: NCI-60 one-dose screen, 48 h (100 = growth as untreated, 0 = no growth, -100 = all killed). As to conditions: 10 µM unless noted. The procedure: Growth inhibition of the SN12C human tumor cell line is measured as a screen for anti-cancer activity. Cells are grown in 96 well plates and exposed to the test compound for 48 hours. Compounds are tested at a single concentration, which is 10^-5 M for most compounds. The reported endpoint is percent growth (GI% or GIPRCNT), where numbers from 0 - 100% represent growth inhibition, and numbers from -100% - 0 represent cell death. For example, a value of 40 represents 60% growth inhibition. A value of 0 means no net growth occurred over the course of the experiment. A value of -40 indicates 40% of cells at the beginning of the experiment died by the end of the experiment. A value of -100 means all cells are dead at the end of the experiment.
NCI-60 Human Tumor Cell Lines Screen was performed using the standard one-dose NCI protocol, which is described in more detail at https://dtp.cancer.gov/discovery_development/nci-60/default.htm.
Compounds with GIPRCNT values below 10 were considered active. Activity score was based on GIPRCNT using the following formula: […]
Score is 0 for GIPRCNT values of 100 or above, 50 for GIPRCNT values of 0, and 100 for GIPRCNT values of -100.
Turning to `COc1cc(-c2nn(C(C)(C)C)cc2-c2ccnc(NCCCNS(=O)(=O)c3cccc(F)c3)n2)ccc1Cl`, the growth was 58.6% (inactive).
Regarding `COc1cc(/C=C2\C(=O)Nc3cc(Cl)ccc32)ccc1OCc1ccc(F)cc1`, the growth is 95.9% (inactive).
With `CCn1c2ccccc2c2cc(-n3nncc3-c3ccccc3)ccc21`, the growth is 25.4% (inactive).
With `CCOC(=O)c1c(Nc2ccccc2)nn2c(-c3ccc(Cl)cc3)ccnc12` the figure was 83.9% (inactive); with `CCN1CCN(C(=O)[C@]23CCC(C)(C)C[C@H]2C2=CC[C@@H]4[C@@]5(C)Cc6c([nH]c7ccccc67)C(C)(C)[C@@H]5CC[C@@]4(C)[C@]2(C)CC3)CC1`, 81.7% (inactive); with `COc1ccc(Cn2cc3c(c2-c2cc(OC)c(OC)c(OC)c2)CCc2c(CN4CCOCC4)noc2-3)cc1`, 31.6% (inactive).
`O=C(Nc1ccc2c(ccn2Cc2ccccn2)c1)c1cnccn1`: the growth is 75.9% (inactive).
Take `Cc1ccc2c(c1)Oc1nc(N)c(C#N)c(N)c1C2Sc1ccc(F)cc1` (stereo not given): the growth is -98.4% (active).
With `c1cn2c(ccc3nc(-c4cn[nH]c4)c4c(c32)CCCC4)n1`, the growth was 59.2% (inactive).
Turning to `O=c1c2ccccc2nc(COc2ccccc2)n1NS(=O)(=O)c1ccc(Cl)cc1`, the growth was 76.6% (inactive).
Take `COc1ccc(C(=O)Nc2ncc(Cc3ccccc3Cl)s2)cc1`: the growth is 32.7% (inactive).
For the molecule `CC1(C)[C@@H](O)CC[C@]2(C)[C@H]3CC[C@@H]4[C@H]5[C@H](C(=O)/C=C\c6ccc([N+](=O)[O-])cc6)CC[C@]5(O)CC[C@@]4(C)[C@]3(C)CC[C@@H]12`, the growth was 73.5% (inactive).
For `Clc1cccc(/C=N/Nc2nc(N/N=C/c3cccc(Cl)c3Cl)nc(N3CCCCC3)n2)c1Cl`, the growth is 80.7% (inactive).
Regarding `COc1ccc(NC(=O)CSc2nnc(-c3ccc4nc(-c5ccccc5)[nH]c4c3)o2)cc1`, the growth was 96% (inactive).
With `Cn1cc(-c2cc(N)n3nc(-c4cn(C)c5ccccc45)cc3n2)c2ccccc21` the figure was 88.6% (inactive); with `CCN(CC)c1ccc2c(c1)Oc1nc(N)c(C#N)c(N)c1C2Sc1ccc(C)cc1` (stereo not given), -69.7% (active); with `CNC(=O)c1cc(Oc2ccc3nc(NC(=O)c4ccc(N5CCOCC5)c(C(F)(F)F)c4)sc3c2)ccn1`, 90.4% (inactive).
With `Cc1ccc(-c2cc3nc(C(Cl)Cl)nc(-c4ccco4)n3n2)cc1` the figure was 66.4% (inactive); with `CCCCCc1ccc(S(=O)(=O)Nc2cc(-c3csc(NC(=O)CN4CCN(C)CC4)n3)ccc2N2CCN(C)CC2)cc1`, -21.6% (active); with `O=C1/C(=C/C=C/c2ccco2)SC(=S)N1C1CCCCC1`, 83.4% (inactive).
Regarding `Cc1ccc(-c2cc3nc(C(Cl)Cl)nc(C)n3n2)cc1`, the growth is 113% (inactive).
`COc1cccc(N2CCN(c3ncnc4c3[nH]c3ccc(F)cc34)C[C@H]2C)c1`: the growth was 71.5% (inactive).
For `CCNC(=O)N1CCc2cc(OC)c(OCCc3ccc(OC)cc3)cc2C1c1ccc(OC)cc1C` (stereo not given), the growth is 30.2% (inactive).
In the case of `NS(=O)(=O)c1ccc(Nc2nc(N/N=C/c3ccccn3)nc(Nc3ccccc3)n2)cc1`, the growth was 2.73% (active).
As for `O=C(NCc1ncc[nH]1)c1ccc(-c2nc3ccc4[nH]ncc4c3c3c2CCCC3)cc1`, the growth was 10.5% (inactive).
The result for `CN(C)CCCOc1ccc2c(c1)CN(C(=O)c1cc(C(=O)N3Cc4cccc(F)c4C3)ccc1O)C2` reads 99.4% (inactive).
Turning to `Nc1nc(N)c2c(n1)NC(c1ccc(Cl)cc1)CC(c1ccc(Nc3nc(NCCO)nc(N4CCOCC4)n3)cc1)=N2` (stereo not given), the growth was 82.1% (inactive).
For `CS(=O)(=O)Nc1cc(-c2ccc3ncc(C#N)c(NCc4ccccc4O)c3c2)cnc1Cl`, the growth is 17.1% (inactive).
`O=C(CN1CCN(c2cc(=O)n(-c3ccccc3)c3ccccc23)CC1)Nc1nc(-c2ccc(Cl)cc2)cs1`: the growth is 74.1% (inactive).
On to `COc1ccc2c(c1)c(CC(=O)[Se]CCC#N)c(C)n2C(=O)c1ccc(Cl)cc1`, for which the growth was -82.6% (active).
With `Cc1cc(S(=O)(=O)N(C)C)cc(NCC(=O)NC(=O)NCC(C)C)c1C` the figure was 87.9% (inactive); with `COc1ccc(NCc2cn(-c3ccc(C(=O)O)cc3)nc2-c2cc(C(F)(F)F)cc(C(F)(F)F)c2)cc1`, 95.4% (inactive).
For the molecule `COC(=O)C(Cc1ccccc1)Nc1nc(NC(Cc2ccccc2)C(=O)OC)nc(N2CCOCC2)n1` (stereo not given), the growth is 104% (inactive).
As for `O=C1[C@H]2Cc3c([nH]c4ccccc34)[C@@H](c3ccc(Br)cc3)N2C(=O)CN1C1CCN(CC2CCCCC2)CC1`, the growth is -96.9% (active).
Take `COC(=O)c1[nH]nc2c1C1(C(=O)N(C)c3ccccc31)C(C#N)=C(N)O2` (stereo not given): the growth was 97.9% (inactive).
`ClC(Cl)c1nc(-c2ccco2)n2nc(-c3ccccc3)cc2n1`: the growth is 66.5% (inactive).
`COc1cccc2cc(-c3cc4ccccc4[nH]3)/c(=N\NC(=O)c3ccc(Cl)cc3)oc12`: the growth was 43% (inactive).
For the molecule `CCOC(=O)c1c(N)c(C#N)cn1-c1cc(OC)c(OC)c(OC)c1`, the growth was 101% (inactive).
With `Cc1c(Cl)cccc1S(=O)(=O)Nc1ccc2c(c1)C(=O)N(C1CCC(=O)NC1=O)C2=O` (stereo not given) the figure was 89.4% (inactive); with `O=C(c1ccc(O)cc1)[C@@H]1CN[C@@]2(C(=O)Nc3ccccc32)[C@H]1c1ccc(F)cc1`, 98.6% (inactive).
